# Screening data as filed in PubChem BioAssay.
# HCMV antiviral: human cytomegalovirus inhibition; hit rate 4.5% among 410,000; HFF cells, HCMV-luciferase reporter, 72 h; hits give low values; activity change, negative = inhibition, % at 57.5 µM; AID 1259415; in the data active means activity change below about -60%; inconclusive means no clear call, values can overlap the other calls; inactive means above about -39%
#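 Luciferase read-out from HCMV-luciferase-infected HFFs (MOI 1 PFU/cell) 72 h post infection at 37C; compounds added after 16 h cell attachment; activity normalized between buffer-only basal and Salinomycin (10uM) inhibitor controls.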
# FBPA Giardia inh: Giardia lamblia aldolase inhibition; A8B2U2; purified Giardia FBPA; Potency, µM (doses to about 59.6 µM), inactives show at the highest dose activity, negative = inhibition, hits mostly inhibitors; hit rate 0.71% among 290,000; AID 2451; further: potency means the concentration at half of the fitted maximal effect; nearly all actives have a fitted effect of over 55% in size
# Target sequence (A8B2U2 whole entry, looked up): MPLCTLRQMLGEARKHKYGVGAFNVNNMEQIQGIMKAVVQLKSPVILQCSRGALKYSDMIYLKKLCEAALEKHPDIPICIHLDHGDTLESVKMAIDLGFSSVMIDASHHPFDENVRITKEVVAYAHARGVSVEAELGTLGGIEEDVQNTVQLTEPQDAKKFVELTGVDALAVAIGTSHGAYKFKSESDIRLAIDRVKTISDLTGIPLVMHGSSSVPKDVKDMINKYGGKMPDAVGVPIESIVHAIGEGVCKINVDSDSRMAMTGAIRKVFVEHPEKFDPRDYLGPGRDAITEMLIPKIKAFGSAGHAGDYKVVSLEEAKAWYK
#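 Giardia FBPA (40 nM reagent) was preincubated 10 min at RT with compound (up to 57.5 uM final), then substrate plus GAPDH/TPI/NAD/arsenate coupling system with diaphorase/resazurin was added; resorufin fluorescence (525/598 nm) was read after 20 min.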
# Pf growth 96h: P. falciparum growth inhibition at 96 hours; P. falciparum luciferase reporter growth, 96 h; Potency, µM (highest dose often 28.7 µM), for inactives: at the highest dose activity change, negative = inhibition, actives largely listed as inhibitors; hit rate 6.9% among 320,000; AID 504834; further: potency means the concentration at half of the fitted maximal effect
#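 Plates of compound plus infected erythrocytes (2% hematocrit, 0.05% parasitemia final) incubate 96 hours, 37 C, 5% CO2. Detection reagent added; reduced luminescence from the parasites' luciferase reporter flags inhibition.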
# Sm TGR inh: S. mansoni TGR enzyme inhibition. Potency, µM (highest dose often 114 µM), for inactives: at the top dose activity change, negative = inhibition, hits mostly inhibitors. hit rate 3% among 360,000. purified TGR, DTNB reduction, TNB absorbance 405 nm; further: potency means the concentration at half of the fitted maximal effect; nearly all actives have a fitted effect of over 60% in size
#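 TGR 20 nM + NADPH 100 uM (dispensed conc.), cpd preinc 15 min RT; start with NADPH (500 uM addition) then DTNB (15 mM addition). Kinetic TNB absorbance, 405 nm filter. Four-parameter Hill fit across titration.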
# Pf growth 48h: inhibits P. falciparum growth in the first generation, 48 h. P. falciparum luciferase growth in erythrocytes, 48 h. Potency, µM (highest dose often 28.7 µM), without a hit: at the highest dose activity change, negative = inhibition, actives largely listed as inhibitors. hit rate 5.9% among 310,000; further: potency means the concentration at half of the fitted maximal effect
#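 Growth was read as firefly luciferase luminescence after a 48 h, 37 C, 5% CO2 exposure of compounds to reporter-bearing P. falciparum cultures (0.1% parasitemia, 2% hematocrit final) in Albumax-supplemented RPMI 1640.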
# * = called active by the depositor; ? = inconclusive; / = no result given. A selection: hits, their analogues and other compounds. The true share with any hit is near 14%. Unless noted, the call rests on the fitted dose curve; in most records, active means well fitted curve in the direction sought with a large enough effect; inconclusive means small, poorly fitted or top-dose-only effect, or another doubt; inactive means no such curve, though single readings can be large; an effect the other way counts as inactive or inconclusive. On the % scale 0 is the no-effect control and ±100 the full control effect.
SMILES,HCMV antiviral,FBPA Giardia inh,Pf growth 96h,Sm TGR inh,Pf growth 48h
CCN(C(=O)CSc1nc2n[nH]c(C)c2c(=N)n1-c1ccc(Cl)c(C)c1)c1cccc(C)c1,0,10%,26%,-14%,?
CC1=C(C(=O)OCc2ccccc2)C(c2ccccc2OS(=O)(=O)c2ccc(C)cc2)NC(=O)N1CCCC(=O)O (stereo not drawn),-1,/,/,/,/
COC(=O)C1CCN(Cc2cn(Cc3ccccc3)nc2-c2cc3ccccc3o2)CC1,14,-5%,-4%,14%,8.3µM*
O=C(CSc1nc2ncccc2[nH]1)Nc1ccc2c(c1)OCO2,17,-16%,24%,-20%,10%
O=c1c(-c2ccc(Cl)cc2)coc2c(CN3CCCCC3)c(O)ccc12,22,-11%,-26%,4%,2.9µM*
CCC(CC)C(=O)Nc1ccc2nc(SCC(=O)N3CCc4ccccc43)sc2c1,17,/,/,3%,/
COc1cc(CNc2nnnn2C)cc(OC)c1OC,26,18%,?,28%,13%
CC(C)N(C(=O)Cn1cc(S(=O)(=O)CC(=O)NCc2ccccc2)c2ccccc21)C(C)C,33,/,-16%,-3%,26%
C[C@]12CCC(=O)C=C1CC[C@@H]1[C@H]2[C@@H](O)C[C@@]2(C)[C@H]1CC[C@]2(O)C(=O)CO,/,/,?,/,-23%
O=C(/C=C/c1ccccc1)Nc1scc(-c2ccccc2)c1C(=O)O,85,?,?,17%,24%
Clc1ccc(-c2ccc(C=Nc3ccc(N4CCOCC4)cc3)o2)cc1,-62*,-14%,10%,1%,-6%
Cc1cc(/C=C2\C(=O)NC(=O)N(Cc3ccccc3Cl)C2=O)c(C)n1-c1ccc(C(=O)O)cc1,-26,0%,1.9µM*,?,7%
CCc1[nH]nc2c1C1(CCN(C(=O)OCc3ccccc3)CC1)C(C#N)=C(N)O2,19,-8%,0.19µM*,-14%,-26%
Cc1cccc(-n2c(C)nc3c(cnn3-c3ccc(F)cc3)c2=O)c1,?,-1%,9.3µM*,7%,?
O=C(c1ccc2ncsc2c1)N1CCN(c2ccccc2Cl)CC1,?,0%,28%,-12%,32%
COc1cccc(N2CCN(c3ncnc4c3[nH]c3ccc(F)cc34)CC2C)c1 (stereo not drawn),-97*,-3%,138%,-10%,?
O=C1C(Oc2ccccc2)C(c2ccc3c(c2)OCO3)N1CCc1ccc(F)cc1 (stereo not drawn),-3,6%,0%,-1%,?
CC1CCCCC1NC(=O)c1ccc(CSc2nc3ccncc3[nH]2)cc1 (stereo not drawn),-22,-7%,5.2µM*,0%,?
CCc1c(C)sc(NC(=O)CC#N)c1C#N,7,-27%,0.83µM*,1%,-2%
CCOc1ccccc1N(C)C(=O)NCc1noc2ccccc12,14,/,/,5%,/
COc1ccccc1N1CCN(CC(=O)c2c(C)[nH]c3ccccc23)CC1,-6,1%,24%,32µM*,?
COc1ccc(N2CCN(c3ccc(NC(=O)NN)cc3)CC2)cc1,5,10%,12µM*,-14%,-25%
Cc1ccc(-n2c(=O)c3cccnc3n2CC(=O)Nc2cccc(C)c2C)cc1,-63*,/,/,1%,/
CCOc1ccc(NC(=O)CSc2nnc(-c3ccc(C)cc3)c(-c3ccc(C)cc3)n2)cc1,-5,/,/,-9%,/
Cc1cccc(OC(C)C(=O)N2CCC(c3nc4ccccc4o3)CC2)c1C (stereo not drawn),14,/,/,4%,/
SMILES,HCMV antiviral,FBPA Giardia inh,Pf growth 96h,Sm TGR inh,Pf growth 48h
COC(=O)c1c(NC(=O)COc2ccc(C)cc2Br)sc2c1CCCC2,18,/,/,-1%,/
O=C(c1ccc(Cn2c(=S)[nH]c3ccccc3c2=O)cc1)N1CCN(c2ccccn2)CC1,-65*,7%,?,-1%,?
O=C(Nc1cccnc1)c1cc(Br)c(Br)s1,-2,/,12µM*,-6%,?
O=C(CSc1nc(-c2ccccc2)c(-c2ccccc2)[nH]1)N1CCN(S(=O)(=O)c2ccccc2)CC1,-88*,0%,?,-20%,/
COC(=O)c1c(-c2ccccc2)oc2c1C(OCCO)CCC2 (stereo not drawn),-5,/,/,/,/
Cc1ccc(Cl)cc1NS(=O)(=O)c1cc2c3c(c1)CC(=O)N3CCC2,-32,/,/,7%,/
O=C(NC(=S)N1CCN(c2ccccn2)CC1)c1ccccc1,-20,-16%,2%,-11%,13%
CC(C)C(=O)NCCc1nc2ccccc2n1CCCOc1ccc(Cl)cc1,-13,-4%,?,16%,?
O=S(=O)(Nc1ccc2c(c1)OCCO2)c1cccc2nsnc12,-68*,-9%,?,0%,/
CCc1nc2ccc(C(=O)NCc3ccc4c(c3)OCO4)cn2c1N(C)Cc1cccs1,-9,/,/,/,/
COc1ccc(N(CC(=O)Nc2ccc(F)c(Cl)c2)S(=O)(=O)c2c(C)noc2C)cc1,-9,-19%,?,8%,?
CCCOc1ccc(C2CC(=O)Nc3c2c(C)nn3-c2nncc(-c3cccc(OC)c3)n2)cc1OC (stereo not drawn),9,/,/,1%,/
Cc1ccccc1-n1cc(-c2ccccc2)nc1SCC(=O)Nc1ccc(F)cc1,-21,/,/,0%,/
CN(C(=O)CSc1cc(C(=O)c2nccn2C)c2ccccc2n1)c1ccccc1,-99*,-12%,-16%,?,?
Cc1c(N=Cc2ccc(-c3ccc(Cl)cc3)o2)c(=O)n(-c2ccccc2)n1C,8,-2%,/,3%,14%
OC1COC(O)C(O)C1O (stereo not drawn),-39,/,32%,0%,-4%
O=C(NCc1ccccc1Cl)c1ccc(CSc2nc3ccncc3[nH]2)cc1,0,6%,?,-2%,12µM*
CCOC(=O)c1cnn(-c2sc(C(=O)OCC)c(C)c2C(=O)OCC)c1N,-68*,/,/,/,/
COc1cc(/C=N/N2C(C)CCCC2C)cc(OC)c1O (stereo not drawn),-7,-4%,-1%,45µM*,-19%
Cc1cccc(N=C2CCCC2C(=O)Nc2cccc(C)c2C)c1C (stereo not drawn),-5,/,/,/,/
NS(=O)(=O)c1ccc(N=Nc2c(O)c(C(=O)O)cc3ccccc23)cc1,?,?,10µM*,?,?
O=C(Nc1nc2ccccc2n1CCOc1ccccc1)c1ccco1,2,?,2.9µM*,-14%,2.9µM*
O=C(Nc1ccccc1O)c1ccc(NS(=O)(=O)c2cccc3cccnc23)cc1,-26,0%,?,-2%,2.3µM*
Cc1ccc2ncc(C(=O)Nc3cccc(C(F)(F)F)c3)c(=O)n2c1,15,/,/,5%,/
CCCOc1ccc(N2C(=O)CC(N3CCCC(C(=O)N4CCCC4)C3)C2=O)cc1 (stereo not drawn),-6,6%,16%,35µM*,14%
CCN(CC)c1ccc(NC(=O)CCc2nnc3ccc(N4CCCC4)nn23)c(C)c1,-11,-11%,?,-21%,12µM*
